Hits are enriched below; roughly 17% of the tested compounds scored in any of these assays.
HT1080 IDH1KD tx – qHTS for induction of synthetic lethality in tumor cells producing 2HG: qHTS for the HT-1080-IDH1KD cell line; actives 2% (n = 360,000); AID 686971, 2013; Potency, µM (highest dose often 46.1 µM), for inactives: at the highest dose activity, negative = toxicity, actives largely listed as cytotoxic; HT-1080 IDH1 knockdown viability, ATP luminescence, 48 h;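 further: 0% = DMSO wells and -100% = cell-free medium wells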
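Viability of IDH1-knockdown HT-1080 fibrosarcoma cells was assessed by CellTiter-Glo after 48 h at 37 °C with titrated compound; concentration-effect curves were classified by fit quality and response size.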
HT1080-NT tox – qHTS for induction of synthetic lethality in tumor cells producing 2HG: qHTS for the HT-1080-NT fibrosarcoma cell line | AID 686970, 2013 | Potency, µM (series often up to 46.1 µM), without a hit: at the top dose activity, negative = less viability, hits mostly cytotoxic | HT-1080-NT fibrosarcoma viability, CellTiter-Glo ATP luminescence, 48 h | actives 1.6% (n = 360,000);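 further: NT is the 2HG producing partner of a matched IDH1 knockdown line; 0% = DMSO-treated cells and -100% = media-only wells without cells; nearly all actives have a fitted effect of over 55% in size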
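Luminescent CellTiter-Glo readout after 48 hours of compound exposure at 37 degrees C defined viability of HT-1080-NT cells. Activity was normalized to DMSO wells and cell-free media wells; concentration-response curves were fitted and assigned curve classes.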
TGFb SMAD3 inh – qHTS for Inhibitors of TGF-b; HepG2 CAGA-GFP TGF-b/SMAD3 reporter, GFP fluorescence, 18 h; TGF-beta stimulated, 500 pg/mL final; Potency, µM (titrated, usually from 46.1 µM), without a hit: at the top dose activity, negative = inhibition, actives largely listed as inhibitors; actives 1.2% (n = 410,000); further: on the % scale 0 is the no-effect control and ±100 the full control effect; nearly all actives have a fitted effect of over 65% in size
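TGF-beta reporter screen: HEPG2 CAGA-GFP, 1% FBS, 500 pg/mL TGF-beta final, 18 h; per-cell GFP summed per well; curves fitted and categorized by class.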
HepG2 tox – qHTS for Inhibitors of TGF-b: Cytotox Counterscreen; Potency, µM (series often up to 46.1 µM), inactives show at the top dose activity change, negative = cytotoxicity, hits mostly cytotoxic; AID 588856, 2011; actives 0.76% (n = 410,000); HepG2 CAGA-GFP viability, ATP luminescence, 18 h
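HepG2 CAGA-GFP cells (1000/well, DMEM with 1% FBS) received compound, then TGF-beta at 500 pg/mL final, and were incubated 18 hours at 37 degrees C. Viability was read by CellTiter-Glo luminescence. Media-only wells were set as complete cell-killing and DMSO as no toxicity.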
DT40 TDP1 CPT – qHTS for Inhibitors of human tyrosyl-DNA phosphodiesterase 1 (TDP1): qHTS in cells in presence of CPT; chicken DT40 Tdp1-/-;hTDP1 cells + 20 nM CPT, ATP luminescence, 48 h; Potency, µM (doses to about 46.2 µM), inactives show at the top dose activity change, negative = growth inhibition, most hits filed as inhibitors; actives 12% (n = 420,000); AID 686979, 2013; further: on the % scale 0 is the no-effect control and ±100 the full control effect; nearly all actives have a fitted effect of over 55% in size
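Chicken DT40 Tdp1-/- cells stably complemented with human TDP1 were seeded at 400 cells/well in medium containing 20 nM camptothecin, exposed to pin-transferred compounds, and grown at 37 °C for at least 48 hr. Viability was read as ATP luminescence.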
TDP1 cell noCPT – qHTS for Inhibitors of human tyrosyl-DNA phosphodiesterase 1 (TDP1): qHTS in cells in absence of CPT. AID 686978, 2013. DT40 Tdp1-/- hTDP1 cells, no CPT, ATP luminescence, 48 h. Potency, µM (top dose mostly 46.2 µM), inactives show top-dose activity change, negative = growth inhibition, usual class: inhibitors. actives 15% (n = 420,000); further: on the % scale 0 is the no-effect control and ±100 the full control effect; nearly all actives have a fitted effect of over 55% in size
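Luminescent ATP content (CellTiter-Glo) served as the growth readout. Knockout chicken DT40 cells expressing human TDP1 were exposed to compounds without camptothecin for a minimum 48 hr at 37 °C.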
* hit, by the source's call; ? = inconclusive; . = no result given; [ ] = another dose, or the depositor's remark. The call rests on the fitted dose curve; in most records, active means well fitted curve in the direction sought with a large enough effect; inconclusive means small, poorly fitted or top-dose-only effect, or another doubt; inactive means no such curve, though single readings can be large; an effect the other way counts as inactive or inconclusive. Potency means the concentration at half of the fitted maximal effect.

SMILES | HT1080 IDH1KD tx | HT1080-NT tox | TGFb SMAD3 inh | HepG2 tox | DT40 TDP1 CPT | TDP1 cell noCPT
Cc1ccc(C)c(NS(=O)(=O)c2ccc3oc(=O)ccc3c2)c1 | -1% | -15% | -9% | 6% | -19% | ?
CCOC(=O)C(NC(=O)c1ccccc1)(OCc1ccc(F)cc1)C(F)(F)F (stereo not drawn) | -4% | -8% | -3% | -20% | -27% | 18µM*
C[C@@]12C(=O)N(CC3CCCO3)CC(=O)N1[C@H]1c3cc(Cl)ccc3OC[C@@H]1[C@@H]2c1ccccc1 (stereo partly drawn) | 2% | -3% | 4% | -9% | 23µM* | 15µM*
CCOC(=O)c1ccc(NC(=O)c2nc[nH]c2C(=O)NCC(=O)OC(C)(C)C)cc1 | ? | ? | ? | -22% | ? | -97%
Cc1noc(NS(=O)(=O)c2ccc(NC(=O)c3ccccc3NS(=O)(=O)c3ccc(F)cc3)cc2)c1C | 14% | 19% | 11% | 0% | 37% | -15%
O=C1C(C=Nc2ccccc2O)=C(O)c2ccccc21 | 6.3µM* | 6.3µM* | -27% | -14% | 3.3µM* | 1.3µM*
Cc1cc(OCCCCOc2ccc(S(N)(=O)=O)c(C)c2)ccc1S(N)(=O)=O | -5% | -2% | ? | -34% | 18µM* | ?
CCCCCC1CCC(C(=O)NCCN2CCOCC2)CC1 (stereo not drawn) | 10% | 7% | 13% | -9% | -1% | -15%
COc1cc(CN2C[C@@H](CO)O[C@@H](n3cnc4c(N5CCN(C)CC5)ncnc43)C2)cc(OC)c1OC | 11% | ? | 20% | 13% | -20% | -14%
Cc1ccc(C)c(NC(=O)NCCN2CCCCC2)c1 | 13% | 11% | -7% | 1% | 25% | 11%
CC1CCc2c(C(=O)NCc3ccccn3)csc2C1 (stereo not drawn) | -9% | -9% | -1% | -7% | -11% | -35%
COc1ccc(C2CC(=O)c3cnc4c(-c5ccc(F)cc5)c(C)nn4c3C2)cc1OC (stereo not drawn) | . | . | 4% | -32% | 4% | -5%
O=S(=O)(c1ccccc1)N1CCN(c2nnc(-c3ccccc3)c3ccccc23)CC1 | 16% | 3% | -36% | -11% | 18µM* | 15µM*
COc1ccc(-n2ccnc(NCCc3ccccc3)c2=O)cc1OC | . | . | -5% | -12% | ? | 21µM*
COc1ccc(/C=C/C(=O)Nc2ccc3nc4c(c(Nc5ccccc5OC)c3c2)CCCC4)cc1 | . | . | 7.1µM* | -84% | 3.3µM* | 3.7µM*
COc1ccc(C2CC(=O)Nc3c2c(=O)[nH]c2nc4ccccc4n32)cc1 (stereo not drawn) | . | . | -2% | 8% | . | .
CSc1nc(Cl)cc(Nc2ccc(O)cc2)n1 | 13µM* | 16µM* | ? | -8% | ? | ?
Cc1ccc(CCNc2ncnc3onc(C)c23)cc1 | . | . | -4% | -25% | 1.8µM* | 0.82µM*
O=C(CCOc1ccccc1)N(Cc1cccnc1)c1nc2c(F)cc(F)cc2s1 | . | . | ? | -35% | 18µM* | 26µM*
CN(C)C(=O)c1ccc(-c2cncnc2N(C)Cc2ccco2)cc1 | . | . | . | . | -2% | 10%
N=c1n(CC(=O)c2ccc([N+](=O)[O-])cc2)c2ccccc2n1Cc1ccc(Cl)cc1 | -3% | -4% | 32% | 16% | 2.9µM* | 5.2µM*
Cc1ccc(C(=O)Nc2onc(C)c2C#N)cc1 | 17% | 18% | ? | 9% | -1% | -5%
CC(C)(C)NC(=O)C1C(c2ccccc2)=Nc2ccccc2N1C(=O)c1ccc(C(F)(F)F)cc1 (stereo not drawn) | 23% | 4% | . | . | ? | 16µM*
CN1CCN(c2nc(-c3cccnc3)nc3scc(-c4ccccc4)c23)CC1 | -9% | ? | 22% | -4% | ? | 23µM*
O=C(Nc1ccc(S(=O)(=O)N(Cc2ccccc2)c2ccccc2)cc1)c1ccc([N+](=O)[O-])cc1 | . | . | -5% | -28% | 2.9µM* | ?
SMILES | HT1080 IDH1KD tx | HT1080-NT tox | TGFb SMAD3 inh | HepG2 tox | DT40 TDP1 CPT | TDP1 cell noCPT
O=C1C(Cc2ccccc2)Nc2ncnc(N3CCCCC3)c2N1Cc1ccc(Cl)cc1 (stereo not drawn) | -13% | -14% | ? | -5% | ? | 16µM*
CC1(C)CCC/C(=C\c2ccccc2)C1=O | 9% | 7% | ? | -6% | -20% | -3%
CCCN(C(=O)CCc1nc(-c2ccccc2F)no1)c1ccc(CC)cc1 | . | . | ? | -3% | -99% | ?
CCOC(=O)C1=C(NC(=S)NC(=O)c2ccccc2)c2ccccc2CC1(C)CC (stereo not drawn) | ? | -8% | 0% | -16% | -93% | ?
Cc1ccc(CNC(=O)COC(=O)c2cc3c(s2)CCC(C)C3)cc1 (stereo not drawn) | ? | ? | -21% | -42% | 21µM* | ?
COc1cc2c(cc1NC(=O)c1cccc(Br)c1)CCCC2 | -6% | 1% | 8% | -28% | ? | 16µM*
CCOC(=O)C1=C(NC(=S)NC(=O)c2ccccc2)c2ccccc2CC1C(C)C (stereo not drawn) | ? | ? | -3% | -19% | ? | 23µM*
COc1ccccc1NC(=O)C1=C(C)Nc2nc(-c3ccco3)nn2C1c1ccccc1F (stereo not drawn) | . | . | 30% | 2% | 16µM* | ?
O=C(Cn1ccn(-c2ccc(F)cc2)c(=O)c1=O)Nc1ccc(F)cc1 | . | . | 2% | 5% | 9% | -5%
O=C(Nc1cccc(-c2nc3ccccc3s2)c1)c1cc(-n2cnnc2)ccc1Cl | ? | ? | -8% | 2% | 9.2µM* | 16µM*
O=C1NC(=O)[C@H]2[C@@H]1[C@@H]1C=C[C@H]2C1 | . | . | . | . | 9% | 0%
CCCn1c(NCc2c[nH]c3ccccc23)nc2ccccc21 | -9% | -2% | -7% | -50% | ? | ?
Cc1ccc(NC(=O)C(Cc2ccccc2)NS(=O)(=O)c2ccc3c(c2)c(=O)n(C)c(=O)n3C)cc1 (stereo not drawn) | . | . | ? | -9% | 16µM* | ?
COc1cc(C(=O)Nn2cnnc2)ccc1OC(F)F | -7% | -1% | 6% | 0% | 4% | 20%
COc1ccc(CNC(=O)C[C@H]2C[C@H](C(=O)N3CCCCC3)[C@@]3(C)c4[nH]c5cc(CCC(=O)N(C)C)ccc5c4CCN3C2=O)cc1OC | 5% | -1% | -1% | -6% | -13% | -15%
C[C@@H]1CN(Cc2ccc3c(c2)CN(Cc2cccn2-c2ccccn2)CCO3)C[C@H](C)O1 | . | . | . | . | -5%[9.04 µM] | -2%
Cc1cc2c(cc1S(=O)(=O)NCc1ccccc1)n(C)c(=O)c(=O)n2C | 1% | -8% | 7% | -3% | -26% | -18%
